# From PubChem BioAssay
# Calls of active or inactive are those of the source.
# What was measured:
# [1] = tested on: PRMT1 (protein arginine N-methyltransferase 1); assay: PRMT1 binders on small-molecule microarrays, primary screen, biochemical, small-molecule microarray, 635 nm fluorescence (AID 1088); settings: small-molecule microarray binding, higher = more signal;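 also: binding of Prmt1 protein to compounds spotted on small-molecule microarray slides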
# [2] = yeast growth modulation, basal conditions, primary screen, YJM789 clinical isolate, OD600, 24 h (AID 1089);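 also: growth of clinical yeast isolate S. cerevisiae YJM 789 seeded 1000 cells per well; test concentration not given here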; settings: S. cerevisiae YJM789 growth, higher = more signal, called active from +8 up or from −8 down
# [3] = fission yeast growth modulation, primary screen, strain 972, OD600, 24 h, no modulator (AID 1090);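 also: basal condition with compound alone and no growth modifier present; test concentration not given here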; settings: S. pombe 972 growth, higher = more signal, called active from +8 up or from −8 down
# [4] = S. cerevisiae growth modulation with rapamycin, primary screen, strain BY4716, OD600, 96 h (AID 1091); settings: higher = more signal, called active from +8 up or from −8 down; also: test concentration not given here
# [5] = molecular target: Torsin-1A-interacting protein 2 (Homo sapiens) (UniProt Q8NFQ8); assay: LULL1 binders on small-molecule microarray, primary screen, cell lysate, human LULL1 lysate, 635/667 nm fluorescence (AID 1092); settings: hLULL1 lysate binding, 635 nm fluorescence, higher = more signal;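 also: probe is lysate of COS7 cells overexpressing human LULL1; score merges per-feature 667 nm fluorescence with signal-to-noise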
# [6] = E. coli growth modulation, two-sided OD650, primary screen, E. coli filamentation project, strain DRC41, 24 h (AID 1093); settings: OD650, 24 h, higher = more signal, called active from +8 up or from −8 down;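 also: MC1000 strain lacking acrAB efflux and sulA so SOS filamentation is blocked; test concentration not given here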
# [7] = small-molecule microarray binders of probe aLefty2, primary screen, biochemical, biotinylated probe, 635/667 nm fluorescence (AID 1094); settings: higher = more signal;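 also: score merges spot fluorescence near 667 nm with spot signal-to-noise ratio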
# [8] = tested on: Noggin (protein binding on small-molecule microarray); assay: Noggin binders on small-molecule microarray, primary screen, biochemical, 635/667 nm fluorescence (AID 1095); settings: 635 nm fluorescence, higher = more signal;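 also: score merges 667 nm feature fluorescence with signal to noise over triplicate slides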
# [9] = molecular target: Neurogenic locus notch homolog protein 3 (Homo sapiens) (UniProt Q9UM47); assay: NOTCH3 binders on small-molecule microarray, primary screen, biochemical, 635/667 nm fluorescence (AID 1096); settings: NOTCH3 binding, 635 nm fluorescence, higher = more signal
# [10] = small-molecule microarray binders of probe aEGFR, primary screen, biochemical, biotinylated probe, 635/667 nm fluorescence (AID 1097); settings: higher = more signal;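 also: probe is a biotinylated anti-EGFR antibody binding compounds printed on slides; score combines fluorescence near 667 nm and signal to noise of each spot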
# [11] = tested on: Plasmodium falciparum Sir2 (PF13_0152, Sir2A); assay: pfSir2 binders on small-molecule microarrays, primary screen, biochemical, small-molecule microarray, 635 nm fluorescence (AID 1098); settings: small-molecule microarray binding, fluorescence 635 nm; higher = more signal;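 also: score merges spot fluorescence intensity with its signal-to-noise ratio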
# [12] = small-molecule microarray binders of probe aDKK1, primary screen, biochemical, biotinylated probe, 635/667 nm fluorescence (AID 1099); settings: higher = more signal;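 also: score merges 667nm spot fluorescence with signal to noise across triplicate slides; reference of the scale not given here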
# [13] = small-molecule microarray binders of probe aCHRDL2, primary screen, biochemical, biotinylated probe, 635/667 nm fluorescence (AID 1100); settings: higher = more signal
# [14] = splicing luciferase reporter signal modulators, primary screen, spliceosome inhibition project, cell-based, HEK293, splice +/- reporter (AID 1101); settings: luminescence, 24 h, higher = more signal, called active from +8 up or from −8 down;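 also: HEK293 cells carrying a splicing-competent luciferase reporter gene; test concentration not given here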
# [15] = molecular target: Fibroblast growth factor 10 (Homo sapiens) (UniProt O15520); assay: FGF10 binders on small-molecule microarrays, primary screen, biochemical, small-molecule microarray, 635 nm fluorescence (AID 1102); settings: FGF10 binding, fluorescence 635 nm, higher = more signal
# [16] = tested on: glycogen synthase kinase-3 (GSK3A per assay name; protocol says GSK3B); assay: GSK3 binders on small-molecule microarrays, primary screen, biochemical, small-molecule microarray, 635 nm fluorescence, GSK3A (AID 1103); settings: small-molecule microarray binding, fluorescence 635 nm; higher = more signal; also: the record names both GSK3A and GSK3B
# [17] = molecular target: Epidermal growth factor receptor (Homo sapiens) (UniProt P00533); assay: EGFR binders on small-molecule microarrays, primary screen, biochemical, small-molecule microarray, 635 nm fluorescence (AID 1104); settings: EGFR binding, higher = more signal;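 also: score merges 667 nm emission intensity with spot signal to noise over triplicate slides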
# [18] = molecular target: Follistatin-related protein 3 (Homo sapiens) (UniProt O95633); assay: FSTL3 binders on small-molecule microarrays, primary screen, biochemical, small-molecule microarray, 635 nm fluorescence (AID 1105); settings: FSTL3 binding, higher = more signal;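 also: score merges emission near 667 nm and signal to noise per printed spot across three slides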
# [19] = molecular target: Dickkopf-related protein 1 (Homo sapiens) (UniProt O94907); assay: DKK1 binders on small-molecule microarrays, primary screen, biochemical, small-molecule microarray, 635 nm fluorescence scan (AID 1106); settings: DKK1 binding, higher = more signal;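 also: score merges emission near 667 nm with signal to noise over three replicate slides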
# [20] = tested on: Inhibin beta A chain (activin A); assay: INHBA (activin A) binders on microarrays, primary screen, biochemical, small-molecule microarray, 635 nm fluorescence scan (AID 1107); settings: small-molecule microarray binding, higher = more signal;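 also: mouse activin A protein probed at 4.33 µg/mL on printed slides; score merges bound-protein fluorescence near 667 nm with spot signal-to-noise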
# Chain of Fibroblast growth factor 10 (Homo sapiens) (O15520 whole entry, looked up): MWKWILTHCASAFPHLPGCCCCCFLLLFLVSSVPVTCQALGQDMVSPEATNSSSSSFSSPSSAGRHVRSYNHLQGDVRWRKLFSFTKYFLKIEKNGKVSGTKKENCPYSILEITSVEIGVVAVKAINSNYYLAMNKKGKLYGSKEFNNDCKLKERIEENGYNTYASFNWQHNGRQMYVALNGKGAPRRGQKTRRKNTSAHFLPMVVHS
# Chain of Dickkopf-related protein 1 (Homo sapiens) (O94907 whole entry, looked up): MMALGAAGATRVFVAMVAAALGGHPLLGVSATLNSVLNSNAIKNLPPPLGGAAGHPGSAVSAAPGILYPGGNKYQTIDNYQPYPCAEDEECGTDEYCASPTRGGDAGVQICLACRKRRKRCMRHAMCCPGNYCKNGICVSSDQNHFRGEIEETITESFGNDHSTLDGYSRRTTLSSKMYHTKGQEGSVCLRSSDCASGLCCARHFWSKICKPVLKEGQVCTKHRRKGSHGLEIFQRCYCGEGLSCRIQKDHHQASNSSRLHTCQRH
# Chain of Epidermal growth factor receptor (Homo sapiens) (P00533 whole entry, looked up): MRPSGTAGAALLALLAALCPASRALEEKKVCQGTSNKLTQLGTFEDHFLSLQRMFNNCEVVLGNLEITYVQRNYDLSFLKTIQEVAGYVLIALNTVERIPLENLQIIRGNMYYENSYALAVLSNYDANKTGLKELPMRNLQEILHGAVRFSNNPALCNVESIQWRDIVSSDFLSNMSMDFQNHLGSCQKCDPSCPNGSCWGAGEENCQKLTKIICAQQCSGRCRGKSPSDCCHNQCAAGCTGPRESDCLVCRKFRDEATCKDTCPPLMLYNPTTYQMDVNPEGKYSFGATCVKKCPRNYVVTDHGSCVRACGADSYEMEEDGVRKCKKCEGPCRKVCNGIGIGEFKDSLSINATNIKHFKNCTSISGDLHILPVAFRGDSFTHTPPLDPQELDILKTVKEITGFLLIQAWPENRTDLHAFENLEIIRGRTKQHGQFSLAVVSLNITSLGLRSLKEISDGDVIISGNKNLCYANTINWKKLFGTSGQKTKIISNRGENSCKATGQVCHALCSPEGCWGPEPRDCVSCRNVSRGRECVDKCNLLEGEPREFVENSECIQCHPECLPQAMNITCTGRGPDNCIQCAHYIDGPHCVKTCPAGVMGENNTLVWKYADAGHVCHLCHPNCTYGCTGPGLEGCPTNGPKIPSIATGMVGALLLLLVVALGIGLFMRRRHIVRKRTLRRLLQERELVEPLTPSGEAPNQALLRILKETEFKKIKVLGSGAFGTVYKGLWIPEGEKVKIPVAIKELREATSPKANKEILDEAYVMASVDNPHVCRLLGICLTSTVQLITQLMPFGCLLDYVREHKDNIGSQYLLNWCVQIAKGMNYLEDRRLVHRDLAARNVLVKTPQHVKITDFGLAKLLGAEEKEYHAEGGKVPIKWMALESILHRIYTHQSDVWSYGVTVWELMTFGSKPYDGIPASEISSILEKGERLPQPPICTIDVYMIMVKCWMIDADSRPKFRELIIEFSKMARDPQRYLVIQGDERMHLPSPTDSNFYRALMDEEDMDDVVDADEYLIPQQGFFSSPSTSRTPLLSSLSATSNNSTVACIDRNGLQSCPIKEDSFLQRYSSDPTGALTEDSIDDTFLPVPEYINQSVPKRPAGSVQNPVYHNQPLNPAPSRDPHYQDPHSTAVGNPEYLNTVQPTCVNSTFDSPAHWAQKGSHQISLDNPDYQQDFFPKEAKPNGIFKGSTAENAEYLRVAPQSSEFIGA
# Chain of Torsin-1A-interacting protein 2 (Homo sapiens) (Q8NFQ8 whole entry, looked up): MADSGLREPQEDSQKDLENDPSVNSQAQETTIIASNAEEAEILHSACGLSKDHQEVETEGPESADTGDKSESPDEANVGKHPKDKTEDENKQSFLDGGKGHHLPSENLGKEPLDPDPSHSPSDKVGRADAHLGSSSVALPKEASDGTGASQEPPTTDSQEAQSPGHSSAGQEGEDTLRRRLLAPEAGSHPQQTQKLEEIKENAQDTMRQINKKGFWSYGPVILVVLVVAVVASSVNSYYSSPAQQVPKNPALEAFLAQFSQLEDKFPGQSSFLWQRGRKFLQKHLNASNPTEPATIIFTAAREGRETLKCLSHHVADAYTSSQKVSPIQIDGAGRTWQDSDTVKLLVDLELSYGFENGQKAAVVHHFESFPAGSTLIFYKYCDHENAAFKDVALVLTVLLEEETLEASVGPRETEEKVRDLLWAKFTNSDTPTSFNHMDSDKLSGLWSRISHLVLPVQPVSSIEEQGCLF
# Chain of Follistatin-related protein 3 (Homo sapiens) (O95633 whole entry, looked up): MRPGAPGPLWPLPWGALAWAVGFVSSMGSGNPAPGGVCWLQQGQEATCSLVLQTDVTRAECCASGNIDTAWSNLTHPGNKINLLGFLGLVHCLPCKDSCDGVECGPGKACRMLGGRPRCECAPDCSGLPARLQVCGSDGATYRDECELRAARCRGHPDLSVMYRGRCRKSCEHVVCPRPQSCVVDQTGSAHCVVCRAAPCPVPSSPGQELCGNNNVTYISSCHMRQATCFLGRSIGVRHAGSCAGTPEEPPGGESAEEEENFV
# Chain of Neurogenic locus notch homolog protein 3 (Homo sapiens) (Q9UM47 whole entry, looked up): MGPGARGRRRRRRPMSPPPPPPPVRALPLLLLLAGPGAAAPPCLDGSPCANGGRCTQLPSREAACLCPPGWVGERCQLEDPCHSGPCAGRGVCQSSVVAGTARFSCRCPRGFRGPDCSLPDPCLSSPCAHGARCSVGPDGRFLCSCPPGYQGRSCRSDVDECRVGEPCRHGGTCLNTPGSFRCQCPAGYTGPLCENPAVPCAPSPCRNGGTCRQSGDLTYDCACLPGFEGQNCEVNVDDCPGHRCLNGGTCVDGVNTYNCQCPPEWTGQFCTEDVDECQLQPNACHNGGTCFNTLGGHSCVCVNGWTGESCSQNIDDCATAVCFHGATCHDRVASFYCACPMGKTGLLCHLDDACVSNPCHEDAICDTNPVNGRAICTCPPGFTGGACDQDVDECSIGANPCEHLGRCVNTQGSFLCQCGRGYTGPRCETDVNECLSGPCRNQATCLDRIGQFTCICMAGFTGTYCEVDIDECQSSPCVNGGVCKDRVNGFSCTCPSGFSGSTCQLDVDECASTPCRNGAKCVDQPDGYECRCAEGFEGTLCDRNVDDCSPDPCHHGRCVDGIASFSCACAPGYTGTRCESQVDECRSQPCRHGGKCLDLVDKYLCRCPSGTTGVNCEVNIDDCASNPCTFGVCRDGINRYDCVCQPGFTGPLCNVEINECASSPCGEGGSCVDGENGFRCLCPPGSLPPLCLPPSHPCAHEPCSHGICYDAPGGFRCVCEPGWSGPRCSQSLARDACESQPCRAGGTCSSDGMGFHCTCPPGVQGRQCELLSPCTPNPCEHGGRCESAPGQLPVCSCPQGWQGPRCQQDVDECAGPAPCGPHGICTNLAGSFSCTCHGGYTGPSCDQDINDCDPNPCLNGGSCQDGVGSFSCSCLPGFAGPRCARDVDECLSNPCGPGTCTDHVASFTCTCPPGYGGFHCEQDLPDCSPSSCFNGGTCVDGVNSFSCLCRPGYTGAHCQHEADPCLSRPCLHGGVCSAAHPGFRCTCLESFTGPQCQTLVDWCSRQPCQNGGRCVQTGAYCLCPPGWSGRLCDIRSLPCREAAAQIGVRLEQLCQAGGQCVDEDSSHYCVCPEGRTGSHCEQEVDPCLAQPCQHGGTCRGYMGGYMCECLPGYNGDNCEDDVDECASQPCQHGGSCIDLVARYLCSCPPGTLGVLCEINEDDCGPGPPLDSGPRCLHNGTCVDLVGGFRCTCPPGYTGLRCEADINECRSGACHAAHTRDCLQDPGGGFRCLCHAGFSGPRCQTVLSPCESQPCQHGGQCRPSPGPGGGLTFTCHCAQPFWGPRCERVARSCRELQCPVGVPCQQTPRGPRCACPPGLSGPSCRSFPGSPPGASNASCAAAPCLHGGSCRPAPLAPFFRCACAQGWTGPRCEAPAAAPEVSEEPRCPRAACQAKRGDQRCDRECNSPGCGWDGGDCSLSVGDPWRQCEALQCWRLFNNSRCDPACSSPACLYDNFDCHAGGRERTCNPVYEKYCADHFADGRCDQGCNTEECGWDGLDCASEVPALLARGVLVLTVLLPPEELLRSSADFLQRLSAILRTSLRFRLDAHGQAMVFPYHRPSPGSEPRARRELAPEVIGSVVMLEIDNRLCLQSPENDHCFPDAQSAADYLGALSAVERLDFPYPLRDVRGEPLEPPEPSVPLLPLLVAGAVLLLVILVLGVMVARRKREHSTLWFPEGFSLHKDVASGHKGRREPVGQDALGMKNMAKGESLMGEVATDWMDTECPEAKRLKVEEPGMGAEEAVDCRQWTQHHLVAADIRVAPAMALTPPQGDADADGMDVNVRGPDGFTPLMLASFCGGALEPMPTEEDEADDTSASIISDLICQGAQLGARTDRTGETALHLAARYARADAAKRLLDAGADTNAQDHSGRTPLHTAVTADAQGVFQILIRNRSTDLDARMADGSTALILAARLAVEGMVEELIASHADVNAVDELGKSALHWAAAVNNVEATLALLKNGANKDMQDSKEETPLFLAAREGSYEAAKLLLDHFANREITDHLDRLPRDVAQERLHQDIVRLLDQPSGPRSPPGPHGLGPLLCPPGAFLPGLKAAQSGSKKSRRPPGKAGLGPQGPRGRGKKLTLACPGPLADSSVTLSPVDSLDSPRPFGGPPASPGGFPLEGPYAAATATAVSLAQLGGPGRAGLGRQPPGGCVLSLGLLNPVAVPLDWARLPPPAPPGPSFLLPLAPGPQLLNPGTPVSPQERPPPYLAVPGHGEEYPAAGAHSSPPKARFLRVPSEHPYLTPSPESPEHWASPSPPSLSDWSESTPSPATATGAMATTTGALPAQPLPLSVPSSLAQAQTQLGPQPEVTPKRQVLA
Compound,composite z-score [1],z-score [2],z-score [3],z-score [4],composite z-score [5],z-score [6],composite z-score [7],composite z-score [8],composite z-score [9],composite z-score [10],composite z-score [11],composite z-score [12],composite z-score [13],z-score [14],composite z-score [15],composite z-score [16],composite z-score [17],composite z-score [18],composite z-score [19],composite z-score [20]
COC(=O)[C@@]1(Cc2ccccc2)[C@H]2c3cc(C(=O)N4CCCC4)n(Cc4ccc(C(F)(F)F)nc4)c3C[C@H]2CN1C(=O)c1ccccc1,1.19,-0.461 (inactive),0.449 (inactive),1.98 (inactive),3.64,-0.35 (inactive),0.226,0.073,1.03,0.265,1.28,0.568,1.02,-0.434 (inactive),0.881,1.32,0.0424,1.1,-0.269,0.634
C=CCNC(=O)[C@@H]1[C@H]2C(=O)O[C@H](c3ccccc3)[C@H](c3ccccc3)N2[C@H](c2ccccc2OCCO)[C@@]12C(=O)N(C(=O)OCCOC)c1ccc(C#CCCO)cc12,1.55,0.656 (inactive),0.619 (inactive),3.69 (inactive),2.88,-0.625 (inactive),-0.135,0.96,1.08,0.038,1.05,-0.274,0.272,-0.821 (inactive),1.35,1.23,0.266,0.904,0.312,0.241
C=C(C(=O)CC[C@@H](OC(C)=O)c1cccc(OCCO)c1)C(C)C,0.745,1.55 (inactive),-0.464 (inactive),0.339 (inactive),1.62,0.351 (inactive),-0.186,-0.0056,0.507,-0.207,1.24,-0.136,0.114,2.37 (inactive),0.0186,-0.664,-0.649,-0.0718,-0.375,1.35
CC(C)CNC(=O)[C@@H]1c2ccccc2C(=O)N(Cc2ccccc2)[C@H]1c1ccc(CO)cc1,0.586,-0.416 (inactive),0.138 (inactive),-0.895 (inactive),3.22,-0.73 (inactive),-0.188,-0.731,-0.677,-0.189,0.0346,0.282,0.96,-0.18 (inactive),-0.787,0.0758,-1.35,-1.38,-1.05,-0.217
COC(=O)[C@@]1(Cc2ccc(OC)cc2)[C@@H]2[C@@H](CC(=O)[C@H]2CC(=O)C(=O)N2CCCC2)CN1C(=O)c1ccccc1,0.281,-0.347 (inactive),0.304 (inactive),-0.0364 (inactive),2.6,-0.455 (inactive),1.76,0.156,1.09,1.26,1.66,2.76,1.21,-2.69 (inactive),1.44,1.07,0.725,0.868,0.823,0.846
NC(=O)[C@@]1(CCS(=O)(=O)c2ccccc2)COC(c2ccc(OCCCO)cc2)=N1,-0.617,-0.0133 (inactive),-0.213 (inactive),0.0084 (inactive),1.28,0.817 (inactive),0.158,-0.0167,-0.57,-0.0826,1.35,0.628,0.831,0.129 (inactive),0.19,-0.123,-0.143,-0.232,-0.526,1.21
COc1cccc(C[C@H]2C[C@@H](CO[Si](C(C)C)(C(C)C)C(C)C)N3C(=O)[C@@]4(C(C)=O)O[C@@]23[C@@H]2C(=O)N(C)C(=O)[C@@H]24)c1,1.56,0.368 (inactive),0.827 (inactive),1.6 (inactive),0.189,-0.929 (inactive),-0.105,0.456,1.16,0.127,0.95,-0.0648,-0.197,-0.989 (inactive),1.22,0.5,0.494,1.17,1.62,-0.0336
COCCOC(=O)N1C(=O)[C@@]2(c3cc(C#Cc4ccc(OC)cc4)ccc31)[C@H](C(=O)N1CCCCCCC1)[C@H]1C(=O)O[C@H](c3ccccc3)[C@H](c3ccccc3)N1[C@@H]2c1ccccc1OCCO,1.44,1.83 (inactive),1.44 (inactive),3.98 (inactive),3.66,-0.291 (inactive),1.63,1.91,1.12,1.02,1.55,2.5,1.57,0.00537 (inactive),0.766,1.32,1.07,1.56,1.61,1.66
CC(C)(C)OC(=O)CC[C@]1(C(N)=O)N=C(c2ccc(OCCCO)cc2)O[C@H]1c1ccccc1CN=[N+]=[N-],1.15,1.33 (inactive),0.835 (inactive),0.56 (inactive),3.62,0.528 (inactive),0.314,0.0447,1.08,0.306,1.62,1.11,1.2,-0.26 (inactive),1.44,1.28,-0.643,0.0115,-0.395,0.0976
COC(=O)[C@@]1(Cc2ccc(OC)cc2)[C@H]2c3cc(C(=O)N(C)C)n(Cc4ccsc4Br)c3C[C@H]2CN1C(=O)c1ccccc1,-0.323,1.36 (inactive),1.51 (inactive),1.53 (inactive),3.41,0.126 (inactive),0.599,-0.56,0.251,0.301,0.895,1.08,0.826,-1.84 (inactive),-0.0197,-0.288,0.374,-0.288,-0.414,0.758
